Molecules are shown by their SMILES. Out of some 2,100 compounds screened, about 760 (36%) were called active.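 How the source made its calls: active means thallium-flux fluorescence traces judged by eye to show enhanced or reduced glutamate response, manual score 1 or -1, so both directions (some results past the limit were not filed as active); inactive means the rest, including fluorescent or raised-baseline compounds.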 These entries were drawn from the full list.

The text below walks through data of PubChem BioAssay AID623868 (Vanderbilt High Throughput Screening Facility, 2012).

A short description of this experiment: thallium influx changes without GIRK channels – cell-based, HEK-293 rmGlu8, no GIRK, thallium flux, counter-screen for GIRK activator project, confirmation (AID 623868).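 Further: extra codes mark interference with 3 for fluorescent and 4 for baseline rise.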 The following applies: thallium flux fluorescence, at 10 µM, actives lie on both sides, codes: 1 enhancer, -1 blocker, 0 none, thallium stimulus containing EC20 glutamate. (A counterscreen serves to expose hits that act by an unwanted route or on another target.)
Turning to `O=C(O)c1oc2ccccc2c1CSc1ccccn1`, the manual score was 0 (inactive).
In the case of `O=C(COc1ccccc1)NC(=S)Nc1ccc2c(c1)Cc1ccccc1-2`, the manual score is 0 (inactive).
Next, `O=C(C1CCCN1S(=O)(=O)c1cccc2cccnc12)N1CCn2c1nc1ccccc12` (centres undefined): 0 (inactive); `Clc1ccc2c(c1)-c1nnc(Br)n1-c1ccccc1S2`: -1 (active).
Regarding `O=C(NC(NC(=S)Nc1ccc(Cl)cc1Cl)C(Cl)(Cl)Cl)c1cccc([N+](=O)[O-])c1` (centres undefined), the manual score was 1 (active).
On to `O=C(NC(=S)NCCc1ccccc1)c1ccco1`, for which the manual score was 1 (active).
To `CCN(CC)c1nc(C)nc2c1cnn2CCc1ccccc1` belongs 0 (inactive).
To `CCCCn1c(SC(C)C(N)=O)nc2cc(C(=O)OC)ccc2c1=O` (centres undefined) belongs 1 (active).
Next, `CCCCn1c(=N)n(CC(O)COc2cccc(C)c2)c2ccccc21` (centres undefined): 0 (inactive); `Cc1cccc(C)c1NC(=S)NC(=O)CCc1ccccc1`: 1 (active).
Consider `CCCCOc1ccc(C(=O)OC2CC(C)N(C)CC2C)cc1` (centres undefined), for which the manual score is 0 (inactive).
Next, `O=C1CC(C(F)(F)C(F)(F)C(F)(F)F)=Nc2ccccc2N1`: 0 (inactive).
Turning to `CN(C)C(=O)CSc1cccc2cccnc12`, the manual score was 0 (inactive).
Regarding `CCOc1[nH]n(-c2ccc(Cl)cc2)c(=O)c1C=Nc1ccc(Cl)cc1`, the manual score is 0 (inactive).
Next, `COC(=O)c1ccc2c(=O)n(CC3CCCO3)c(=S)[nH]c2c1` (centres undefined): 1 (active); `O=C(COc1ccccc1)NC(=S)Nc1cccc([N+](=O)[O-])c1`: 1 (active).
As for `COc1ccc(C2C(C(N)=O)=C(C)Nc3nc(-c4cccc(Cl)c4)nn32)cc1OC` (centres undefined), the manual score is 0 (inactive).
To `CC(c1ccco1)N(C(=O)c1ccccc1NS(=O)(=O)c1cc([N+](=O)[O-])ccc1Cl)c1ccccn1` (centres undefined) belongs 1 (active); to `CC1(c2ccccc2)CC(C)(C)N2C(=O)/C(=C3\SC(=S)NC3=O)c3cccc1c32` (centres undefined), 1 (active); to `O=S(=O)(Nc1ccc2nc(C(F)(F)F)[nH]c2c1)c1ccccc1`, 0 (inactive).
Regarding `O=C(NC(=S)Nc1ccccc1N1CCCC1)c1ccc([N+](=O)[O-])cc1`, the manual score was 1 (active).
Next, `CC(C)C1Cc2c(sc3[nH]c(=S)n(Cc4ccccc4)c(=O)c23)CO1` (centres undefined): 1 (active); `Cc1cccc(-n2c(O)c(/C=N/NC(=O)c3ccccc3Cl)c3ccccc3c2=O)n1`: 3 (inactive).
As to `COC(=O)C(CC(C)C)NC(=O)c1ccc([N+](=O)[O-])c(C)c1` (centres undefined), the manual score was 0 (inactive).
To `O/N=C/c1cc(Cl)ccc1OCc1cccc2ccccc12` belongs 0 (inactive); to `N#CCCN(Cc1ccccc1)C(=S)NC(=O)c1ccccc1`, 1 (active).
Next, `COc1ccc2nc(NC(=S)N(C)C)sc2c1`: 1 (active); `CCOC(=O)C1=C(C)OC(N)=C(C#N)C1c1cncc(-c2ccc(F)cc2)c1` (centres undefined): 0 (inactive); `COc1ccc2[nH]c(C)c(C(=O)CN3CC(C)OC(C)C3)c2c1` (centres undefined): 0 (inactive).
As for `COc1cc(/C=C(/C#N)c2ccc(F)cc2)ccc1OCc1ccc(C(=O)O)o1`, the manual score is -1 (active).
To `CC(C)C(=O)Nc1cccc(NC(=O)c2cc3ccccc3o2)c1` belongs 0 (inactive).
As for `CCc1sc(NC(=O)CN2CCOCC2)nc1-c1ccccc1`, the manual score is -1 (active).
Next, `CCN=c1scc(-c2ccco2)n1/N=C/c1ccc(O)cc1`: 0 (inactive); `Cc1c(NC(=S)NC(NC(=O)CC(C)C)C(Cl)(Cl)Cl)c(=O)n(-c2ccccc2)n1C` (centres undefined): 0 (inactive).
Next, `O=C(NC(=S)Nc1ccc(N2CCCCC2)cc1)c1cccs1`: 1 (active).
Next, `CCCCNC(=S)NC(=O)c1ccccc1Br`: 1 (active); `CC1CCN(c2ncccc2C(=O)O)CC1`: 0 (inactive).
Turning to `O=C(c1ccc2c(=O)n(C3CCCC3)c(=S)[nH]c2c1)N1CCc2ccccc21`, the manual score is 0 (inactive).
To `CN(CCC#N)C(=O)CSc1ncnc2sc(-c3ccccc3)cc12` belongs 0 (inactive); to `COc1ccc(NC(=S)NC(NC(=O)/C=C/c2ccccc2)C(Cl)(Cl)Cl)cc1` (centres undefined), 0 (inactive); to `CCOC(=O)c1c(C)[nH]c(C(=O)COC(=O)CNC(=O)c2ccc(Cl)cc2)c1C`, 0 (inactive).
To `CN1C=CC2=C(C#N)C(N)C(C#N)(C#N)[C@H](c3ccccc3)[C@H]2C1` (some centres undefined) belongs 3 (inactive); to `CC(C)OCCCn1c(=S)[nH]c2cc3c(cc2c1=O)OCO3`, 1 (active).
Turning to `CCN1CCN(CCCOc2ccc(-c3ccccc3)cc2)CC1`, the manual score is 0 (inactive).
Regarding `CC1(C)Cc2nc(NCCN3CCOCC3)c(C#N)cc2CO1`, the manual score is 0 (inactive).
In the case of `Cc1onc(-c2ccccc2)c1C(=O)NC(=S)Nc1sc2c(c1C#N)CCCC2`, the manual score was 1 (active).
To `Cc1cc(NC(=O)c2ccco2)ccc1NC(=O)Cc1cccs1` belongs 0 (inactive); to `NC(=O)SCC(=O)Nc1cccc(Cl)c1`, 0 (inactive); to `Cc1ccc(-c2nc3ccccc3o2)cc1NC(=S)NC(=O)c1cc2ccccc2o1`, 0 (inactive).
To `FC(F)(F)Oc1ccc(NC(=S)NCc2ccccc2)cc1` belongs 0 (inactive); to `Cc1cccc(NC(=S)NC(=O)c2cc(-c3ccccc3)nc3ccccc23)c1`, 0 (inactive); to `S=c1[nH]c2cc(Cl)ccc2s1`, 1 (active).
Consider `Cc1ccccc1N=Nc1ccc(O)c2ncccc12`, for which the manual score was 1 (active).
As to `Cc1ccc(NC(=O)COc2cccnc2[N+](=O)[O-])cc1S(=O)(=O)N1CCCCC1`, the manual score is 0 (inactive).
Next, `COc1ccc(/C(C)=N/NC(=S)NCc2ccco2)cc1`: 1 (active); `Cc1cccc(NC(=O)NC(=S)NC(=O)c2ccccc2)c1`: 1 (active); `O=C(Nc1ccc(-c2nc3ccccc3o2)cc1)c1cc(-n2cnnc2)ccc1Cl`: 0 (inactive).
Next, `Cc1ccc(N2C(=S)N=C(Nc3ccccc3C)C23CCOC(C)(C)C3)cc1` (centres undefined): 1 (active); `CC1Cc2ccccc2N1C(=S)NC(=O)c1ccc(Cl)cc1Cl` (centres undefined): 1 (active).
Next, `COc1cccc(/C=N/n2c(=S)n(C)c3ccccc32)c1OC`: 0 (inactive).
Regarding `Cn1ncc2cc(NC(=S)NC(=O)c3ccccc3)ccc21`, the manual score is 1 (active).
To `O=C(COc1ccc2ccccc2c1CN1CCOCC1)N1CCc2ccccc21` belongs 0 (inactive); to `Cc1ccccc1Cn1c(-c2cncs2)nc2ccccc21`, 0 (inactive); to `Cc1cc(NC(=O)CSc2nc3ccsc3c(=O)n2NC(=O)c2ccccc2)no1`, 0 (inactive).
Next, `O=C(N/N=C\c1ccc(Cl)s1)c1cccs1`: 1 (active).
To `O=C(NCCSCc1ccco1)Nc1cccc(Cl)c1` belongs 0 (inactive); to `CCN(CC)c1ccc(NC(=O)c2nc3nc(C)cc(C(F)F)n3n2)cc1`, 0 (inactive); to `COc1ccc(NC(=O)Nc2cc(C)ccc2OC)cc1`, 0 (inactive).
Take `O=C(CC(O)(C(F)(F)F)C(F)(F)F)Nc1ccc(Cl)c(Cl)c1`: the manual score was 0 (inactive).
To `Cc1ccccc1C(=O)NNC(=S)NC(=O)COc1ccccc1` belongs 1 (active); to `COc1ccc(OC)c(C2C(C(=O)c3cccs3)=C(O)C(=O)N2c2cc(C)on2)c1` (centres undefined), -1 (active); to `O=C(Nc1ccc(OCC(=O)N2CCC(Cc3ccccc3)CC2)cc1)c1ccco1`, 0 (inactive).
Next, `CS(=O)(=O)Nc1ccc(C2=NN(C(=O)C3CCCCC3)C(c3cccs3)C2)cc1` (centres undefined): -1 (active); `CCOc1ccccc1N1CCN(C(=O)c2cc3c(s2)CCC3)CC1`: -1 (active).
